An excerpt weighted towards active compounds, which were near 4.7% of everything screened.
Efflux pump inh: blocks antifungal efflux pumps in multiplex yeast assay; S. cerevisiae Candida pump triplex, Nile Red efflux; inhibition, % at 10 µM; actives 0.44% (n = 330,000);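 active = plate passing quality check with inhibition over a set limit, or well fluorescence over plate mean plus 4 SD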;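 also: Nile Red retained in pooled yeast measured as flow cytometry median fluorescence; 0% = buffer negative control and 100% = Enniatin B positive control; higher means more Nile Red kept so more efflux inhibition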
ALR H2O2 inh: human ALR oxidase inhibition via reduced H2O2 | purified ALR, DTT oxidation, H2O2 HRP-luminol luminescence | AID 485317 | P55789 | actives 3.8% (n = 290,000) | inhibition, % (test concentration not listed);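 active = mean replicate inhibition above about 79%, with every replicate also reaching it, limit read from the data; inconclusive = only one of the two criteria met; inactive = mean below limit and not every replicate reaching it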
Target sequence (P55789 whole entry, looked up): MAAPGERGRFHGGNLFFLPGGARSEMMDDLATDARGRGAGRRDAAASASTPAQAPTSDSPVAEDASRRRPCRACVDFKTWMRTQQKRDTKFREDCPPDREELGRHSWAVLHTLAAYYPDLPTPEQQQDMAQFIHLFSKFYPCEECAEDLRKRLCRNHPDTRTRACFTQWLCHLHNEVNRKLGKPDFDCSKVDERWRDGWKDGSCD
PABP polyA inh: PABP-poly(A) binding inhibition. PABP-poly(A) RNA binding, fluorescence polarization. inhibition, % at 35 µM. actives 1% (n = 290,000). P11940;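 also: calls also rest on retests at 20 µM and on dose response follow-up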
UBC9 SUMO inh: blocks human SUMOylation mediated by UBC9; inhibition, % at 35 µM; P63279; actives 0.36% (n = 290,000); AID 2006; HTRF SUMOylation assay, SAE1/SAE2 + UBC9, in vitro; in the data active = inhibition above about 50%, passing the limit was not always enough; inconclusive = no clear call, values can overlap the other calls
Target sequence (P63279 whole entry, looked up): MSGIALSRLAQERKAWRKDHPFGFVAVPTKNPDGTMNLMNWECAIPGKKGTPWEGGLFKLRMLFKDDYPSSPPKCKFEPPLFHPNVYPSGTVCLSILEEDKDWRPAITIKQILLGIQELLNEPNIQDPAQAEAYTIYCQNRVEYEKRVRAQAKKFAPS
eIF4H FP inh: inhibitors of RNA binding by human eIF4H. inhibition, % at 35 µM. eIF4H fluorescence polarization binding assay. Q15056. actives 0.94% (n = 290,000);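 also: calls also rest on retests at 20 µM and on dose response follow-up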
MLLE-PAM2 inh: inhibitors of microRNA-mediated deadenylation, human PABP1 MLLE binding. P11940. GST-MLLE / FITC-PAM2 fluorescence polarization. inhibition, % at 20 µM. actives 0.36% (n = 360,000); in the data active = inhibition above about 35%, passing the limit was not always enough;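 also: plate controls were DMSO wells with GST-MLLE for no effect and wells lacking GST-MLLE protein for full effect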
Numbers without * were called inactive; i = inactive; u = inconclusive; x = no result shown; + = active, no number. Unless noted, no rule for the calls is given here.

SMILES | Efflux pump inh | ALR H2O2 inh | PABP polyA inh | UBC9 SUMO inh | eIF4H FP inh | MLLE-PAM2 inh
Cc1nc2cc(NC(=O)c3ccco3)ccc2n1C | 0 | 0 | -14 | 1 | -7 | -10
CCn1c(CN2CCN(c3cccc(C)c3C)CC2)n[nH]c1=S | 0 | 10 | 9 | -10 | 5 | -37
Cc1ccc(S(=O)(=O)N(C)C[C@@H]2Oc3ccc(NS(C)(=O)=O)cc3CC(=O)N([C@H](C)CO)C[C@@H]2C)cc1 | 0 | 8 | x | x | x | -3
CCc1cccc(CC)c1NC(=S)N(CCN(C)C)C(C)c1cccnc1 (stereo not given) | 0 | 3 | 2 | 10 | 1 | -28
Cc1ccc2sc(N(CCCN(C)C)C(=O)CCS(=O)(=O)c3ccccc3)nc2c1C | 0 | 98* | 11 | -6 | -2 | 0
Cc1cc(C(=O)Nc2ccc(S(=O)(=O)Nc3onc(C)c3C)cc2)cs1 | 0 | 97* | 3 | 11 | 4 | 5
CSc1ccc(C2C(C(=O)c3ccco3)=C(O)C(=O)N2c2nnc(SC)s2)cc1 (stereo not given) | 0 | 98* | u | 16 | u | 74
CC1(C(=O)Nc2ccc3ccccc3c2)CCC(=O)N1CCc1c[nH]c2ccccc12 (stereo not given) | x | x | x | x | x | -4
COc1ccc(C(=O)N/N=C/c2ccc(N3CCOCC3)s2)cc1OC | 0 | 93* | x | x | x | -3
Cc1cc(C)c(NC(=O)CSc2nc(=O)n(CCN3CCOCC3)c3c2CCCC3)c(C)c1 | 0 | 12 | x | x | x | 9
O=S(=O)(NCc1ccccc1)c1cccc2nonc12 | 0 | 99* | -7 | 12 | -10 | 0
CCOC(=O)N1CCN(c2nc3ccccc3nc2C(C#N)S(=O)(=O)c2ccc(C)cc2)CC1 (stereo not given) | 0 | 20 | 118* | 26 | 122* | 8
Oc1ccccc1CNc1nc2ccccc2n1CCN1CCCCC1 | 0 | 96* | -6 | 10 | -6 | -6
O=S(=O)(c1ccc(Br)cc1)N1CCCN(Cc2ccccc2F)CC1 | 6.8* | -5 | 1 | 2 | -2 | -6
Cc1cccc(NC(=O)CSc2nc(=O)n(CCCN3CCOCC3)c3c2CCCC3)c1 | 0 | 98* | x | x | x | 12
Nc1ccc2sc(N)nc2c1 | 0 | 91* | x | x | x | -7
Cc1onc(-c2ccccc2Cl)c1C(=O)NCc1nnnn1-c1ccc(F)cc1 | 0 | 2 | x | x | x | -14
CCn1c2ccccc2c2cc(NC(=O)c3ccccc3-c3ccccc3C(=O)O)ccc21 | 0 | 98* | 19 | 24 | 0 | -5
O=C(OCc1cc(=O)n2ccsc2n1)c1ccccc1NCCO | 0 | -5 | x | x | x | 3
CCC(C)Nc1nc2c(c(=O)[nH]c(=O)n2C)n1CCOc1ccccc1 (stereo not given) | 0 | 98* | -4 | 12 | 4 | 2
c1ccc(N2CCN(c3nc4cc5c(cc4s3)OCO5)CC2)cc1 | 0 | x | -2 | 16 | -6 | 28
CN(CCc1ccccc1)C(=O)c1ccc(NC(=O)Cc2ccc(NC(=O)C3CCCN(C(=O)c4ccccc4)C3)cc2)cc1 (stereo not given) | x | x | x | x | x | -22
CCc1nnc(NC(=O)c2cccc(S(=O)(=O)N(C)c3ccccc3)c2)s1 | 0 | -11 | 25 | 15 | -9 | -14
COc1cc(/C=N/NC(=O)CCN2CCN(c3ccccc3)CC2)cc(OC)c1OC | 0 | 93* | 2 | -9 | -11 | -3
CCc1nc(SCC(=O)Nc2ccc(C(=O)O)cc2)n[nH]1 | 0 | 99* | 25 | 11 | -4 | 29
SMILES | Efflux pump inh | ALR H2O2 inh | PABP polyA inh | UBC9 SUMO inh | eIF4H FP inh | MLLE-PAM2 inh
O=C(NCc1cccs1)c1ccc(N2CCCC2=O)cc1 | 0 | -18 | -3 | 14 | -7 | 10
CCc1ccc(N2C(=O)c3sc4nnc(C)c(=O)n4c3C2=O)cc1 | 0 | 1 | -5 | 11 | 2 | 4
Cc1cccnc1Nc1nc(-c2ccccn2)cs1 | 0 | 5 | -14 | 19 | 7 | 25
CCOc1ccc(N2C(=O)CC(Sc3n[nH]c(-c4ccccc4)n3)C2=O)cc1 (stereo not given) | 0 | 99* | -12 | 2 | 0 | 29
CCOc1cc2c(C#N)c(N3CCOCC3)nc(N)c2c(N)n1 | 0 | 43 | 57* | 97* | 73* | 7
CCCCCn1c(N2CCCC2)nc2c1c(=O)n(C)c(=O)n2C | 0 | 98* | -4 | 2 | -3 | 14
Cn1cccc1/C=N/NC(=O)Cc1cccs1 | 0 | 2 | -5 | 17 | 0 | 5
Nc1ncc(-c2ccc([N+](=O)[O-])cc2)cn1 | 0 | -10 | 20 | 2 | 24 | 9
Cc1ccc2[nH]cc(CCNC(=O)c3cccs3)c2c1 | 0 | 97* | 3 | -11 | 10 | 5
CC1=NN(c2ccc(C(=O)O)cc2)C(=O)/C1=C/c1ccc(-c2ccccc2F)o1 | 0 | u | 18 | 31 | 28 | 33
O=C(Nc1cccc(-c2nn[nH]n2)c1)c1csc2c1CCCC2 | 0 | 99* | 7 | 17 | 7 | 7
CC(C)C(=O)N1CCN(c2ccccc2NC(=O)c2ccco2)CC1 | 0 | -9 | 3 | 8 | -10 | -5
COc1cccc(OCc2cc(C(=O)N3CCNC(=O)C3Cc3ccccc3)no2)c1 (stereo not given) | 0 | -8 | -4 | 13 | -13 | 1
CCCCCCCCCCCCCC(=O)NO | x | x | x | x | x | 0
OC[C@H]1O[C@@H](Oc2ccc(O)cc2)[C@H](O)[C@@H](O)[C@@H]1O | x | x | x | x | x | 2
Cn1c(N)c(C(=O)NCc2ccccc2)sc1=S | 0 | 81* | u | -5 | u | 14
CC(=O)Nc1ccc(SCCCC(=O)c2ccccc2)cc1 | 0 | 34 | 1 | -6 | -10 | 33
N#CC1=C(N)Oc2cc(N)ccc2C1c1ccccc1Cl (stereo not given) | 0 | -7 | 32 | 9 | 11 | 22
CNc1nc(N)c(C(=O)C(C)(C)C)s1 | 0 | 99* | 34 | -22 | 5 | 8
COc1ccc(C(=O)Oc2ccc[nH]c2=O)cc1 | 0 | -45 | 13 | 10 | 8 | -11
Cc1ccccc1-c1nc(CS(=O)CC(=O)NCc2ccc3c(c2)OCO3)c(C)o1 (stereo not given) | 0 | 98* | 12 | -8 | -15 | 27
Cc1ccc(S(=O)(=O)CCC(=O)OCC(=O)Nc2ccc(N3CCOCC3)cc2)cc1 | 0 | 10 | x | x | x | 0
CC(=O)N1CCN(S(=O)(=O)c2cccc(C(=O)NCCC3=CCCCC3)c2)CC1 | 0 | x | x | x | x | -1
Cc1ccc(C(C[N+](=O)[O-])c2c(C)[nH]n(-c3ccccc3)c2=O)cc1 (stereo not given) | 0 | 4 | 1 | 71* | -8 | 36
O=C(/C=C/c1ccco1)c1ccc(NC(=O)C23CC4CC(CC(C4)C2)C3)cc1 | 1 | x | + | 24 | u | -12
Oc1ccc(Oc2ccc3c(C(F)(F)F)cc(C(F)(F)F)nc3n2)cc1 | 0 | 99* | -2 | 15 | 0 | -5
COc1ccc(OC)c2sc(N(CCCN(C)C)C(=O)CCS(=O)(=O)c3ccccc3)nc12 | 0 | 52 | x | x | x | 43*
O=S(=O)(c1ccc(Cl)s1)N1CCCc2cccc(O)c21 | 0 | 99* | -3 | 13 | 2 | 0

Bioassay records: PubChem, several laboratories
